# GoLoco inh red: qHTS Assay for Inhibitors of RGS12 GoLoco Motif Activity (Red Fluorophore). Guanine nucleotide-binding protein G(i) subunit alpha-1 (Homo sapiens), P63096. Potency, µM (titrated, usually from 61.6 µM), without a hit: top-dose activity, negative = inhibition, actives largely listed as inhibitors. Gai1:RGS12 GoLoco peptide FP, rhodamine, 10 min. 230,000 compounds, 0.44% hits; active means well fitted inhibition curve with a large enough effect, not every such curve was filed as active; inactive means no such curve, though single readings can be large or run the other way; further: potency means the concentration at half of the fitted maximal effect; on the % scale 0 is the no-effect control and ±100 the full control effect; nearly all actives have a fitted effect of over 30% in size
# Vif-APOBEC3F blk: qHTS for Inhibitors of Vif-A3F Interactions: qHTS | Potency, µM (doses to about 46.1 µM), for inactives: top-dose activity, negative = active | HeLa A3F-eYFP + Vif (tagged APOBEC3F with the HIV-1 protein that degrades it), YFP fluorescence increase | 390,000 compounds, 0.2% hits; further: potency means the concentration at half of the fitted maximal effect; % of control where 0% means no effect; nearly all actives have a fitted effect of over 65% in size
#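 Fluorescence increase (Ex 488/Em 500-530) after overnight compound treatment at 37 deg C flags inhibition of Vif-driven A3F-eYFP loss in stable HeLa A3F-eYFP/Vif cells seeded overnight beforehand.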
# IL2 activator: qHTS of IL-2 Activators. IL-2 activation reporter assay, cell-based qHTS; stimulated with anti-CD3/CD4/CD28 beads; in transgenic mouse T cells. activation, % (series mostly up to about 46 µM). 360,000 compounds, 0.065% hits; in the data active means activation above about 50%; inconclusive means mostly about 30% to 49%; further: 0% is about no effect
#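 Readout: EGFP and DsRed signals by fluorescent plate cytometry. Unstimulated transgenic mouse T cells received compound 60 min before antibody-bead stimulation, then incubated 18 h at 37 degrees C.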
# PKM2 act: qHTS Assay for Activators of Human Muscle isoform 2 Pyruvate Kinase; Pyruvate kinase PKM (Homo sapiens), P14618; Potency, µM (titrated, usually from 57.5 µM), for the others: at the top dose activation, hits mostly activators; purified PKM2, Kinase-Glo ATP luminescence, activation; response scale: 0% is enzyme alone, no compound; 260,000 compounds, 0.34% hits; AID 1631, 2009; further: potency means the concentration at half of the fitted maximal effect; on the % scale 0 is the no-effect control and ±100 the full control effect; nearly all actives have a fitted effect of over 55% in size
#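 hPK-M2, >95% pure; 0.1 mM ADP / 0.5 mM PEP final; imidazole pH7.2 buffer w/ 7 mM MgCl2, 50 mM KCl; 1 h RT; Kinase-Glo lum. Intermediate enzyme activity for dual inhibitor/activator qHTS.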
# Vif-A3G inh: qHTS for Inhibitors of Vif-A3G Interactions: qHTS | DNA dC->dU-editing enzyme APOBEC-3G (Homo sapiens), Q9HC16 | HeLa A3G-eYFP + Vif (tagged APOBEC3G with the HIV-1 protein that degrades it), YFP fluorescence, overnight | Potency, µM (highest dose often 46.1 µM), inactives show at the top dose activity, negative = active, usual class: inhibitors | 410,000 compounds, 0.076% hits | AID 602310, 2012; further: potency means the concentration at half of the fitted maximal effect; on the % scale 0 is the no-effect control and ±100 the full control effect; nearly all actives have a fitted effect of over 60% in size
# Target sequence (Q9HC16 whole entry, looked up): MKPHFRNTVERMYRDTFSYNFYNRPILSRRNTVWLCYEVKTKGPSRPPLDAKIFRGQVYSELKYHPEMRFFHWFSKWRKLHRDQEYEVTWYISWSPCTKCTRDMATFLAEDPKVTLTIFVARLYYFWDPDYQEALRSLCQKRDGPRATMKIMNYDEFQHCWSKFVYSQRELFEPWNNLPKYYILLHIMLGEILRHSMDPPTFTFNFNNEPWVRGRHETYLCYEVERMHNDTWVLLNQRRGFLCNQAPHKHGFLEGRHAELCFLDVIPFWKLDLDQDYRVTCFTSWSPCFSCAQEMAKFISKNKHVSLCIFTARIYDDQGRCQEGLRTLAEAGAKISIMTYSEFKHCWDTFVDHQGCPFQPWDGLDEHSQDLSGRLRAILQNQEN
#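 Read-out is eYFP fluorescence (Ex 488/Em 500-530) from Vif-expressing HeLa A3G-eYFP cells; more signal means A3G escaped Vif-mediated degradation. Cells plated overnight, compound pinned in, incubated overnight at 37 deg C.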
# KAT2A inh: qHTS Assay for Inhibitors of GCN5L2; Histone acetyltransferase KAT2A (Homo sapiens), Q92830; GCN5L2 HAT assay, ThioGlo1 CoA-SH fluorescence; Potency, µM (top dose mostly 58.9 µM), without a hit: at the top dose activity change, negative = inhibition, usual class: inhibitors; 390,000 compounds, 0.21% hits; AID 504327, 2011; further: potency means the concentration at half of the fitted maximal effect; on the % scale 0 is the no-effect control and ±100 the full control effect
#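 ThioGlo1-coupled HAT assay: 20nM GCN5L2, 70uM acetyl-CoA, 75uM H3(1-25) peptide, pH 7.5. Fluorescence read at 340/540nm at start and after 20 min at room temperature.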
# An asterisk follows results filed as active; ? = inconclusive; nt = no result given; [ ] = another dose, or the depositor's remark. Rows were chosen to be rich in hits. Some 0.77% of all compounds tested hit in one or more screens of this group. Unless noted, the call rests on the fitted dose curve; in most records, active means well fitted curve in the direction sought with a large enough effect; inconclusive means small, poorly fitted or top-dose-only effect, or another doubt; inactive means no such curve, though single readings can be large; an effect the other way counts as inactive or inconclusive.
SMILES,GoLoco inh red,Vif-APOBEC3F blk,IL2 activator,PKM2 act,Vif-A3G inh,KAT2A inh
O=C(Cn1sc2ccccc2c1=O)NC12CC3CC(CC(C3)C1)C2,28.2µM*,1.3%,-7.8,-39.2%,-0.8%,14.1µM*
CC1CC(C)(C)Nc2ccc(OC(=O)c3ccco3)cc21 (centres undefined),-4.6%,31.6µM*,3.4,8.6%,22.4µM*,-4.0%
O=c1[nH]c(=S)[nH]c2c1C(c1ccc(Br)cc1)c1c([nH]c(=S)[nH]c1=O)O2,nt,7.3%,0.4,nt,-13.1%,14.1µM*
COc1ccc(CCn2c(=N)c(S(=O)(=O)c3ccc(C)cc3)cc3c(=O)n4ccccc4nc32)cc1,nt,-1.9%,60.7*,nt,-2.1%,-1.1%
O=C(O)C1C2C=CC(O2)C1C(=O)Nc1ccc(S(=O)(=O)N2CCc3ccccc32)cc1 (centres undefined),-12.0%,-6.3%,1.6,?,-0.6%,-16.8%
N#CC1=C(N)Oc2cc(N)ccc2C1c1ccc(F)cc1F (centres undefined),nt,22.4µM*,0.3,3.0%,12.6µM*,-7.8%
COc1cccc(NS(=O)(=O)c2ccc3c(c2)n(C)c(=O)c(=O)n3C)c1,-1.8%,-2.3%,0.2,1.12µM*,-0.9%,-2.2%
CCCc1nnc(NC(=O)CSc2nnc3c4ccccc4n(CC)c3n2)s1,nt,4.1%,nt,nt,6.4%,-0.7%
CCN1CCN(CCCNC(=O)C2CCCN(c3nc4c(C)cc(C)cc4s3)C2)CC1 (centres undefined),nt,-7.0%,-2.2,4.8%,2.4%,-17.0%
COc1ccc(C(=O)Nc2ccc(N3CCOCC3)cc2)cc1OC,-3.2%,-0.9%,-2.1,-33.8%,-2.1%,-4.0%
O=C(NC(=S)Nc1ccccc1O)c1cncc(Br)c1,nt,?,-1.2,nt,-11.6%,nt
CCCCC/C=C\C/C=C\C/C=C\CCCCCCC(=O)O,9.5%,nt,nt,nt,nt,-4.8%
C/C(=N\N=C1\NC(=O)C(CC(=O)Nc2ccc(C)c(Cl)c2)S1)C(C)C (centres undefined),16.9%,-12.4%,-3.1,0.5%,0.6%,-1.2%
O=C(COc1ccc(-n2cnnn2)cc1)Nc1cccc(Cl)c1Cl,nt,-14.9%,-3.1,nt,-1.4%,-6.3%
O=C(CCN1C(=O)/C(=C/c2cccs2)SC1=S)Nc1cccc(O)c1,nt,1.9%,-0.3,5.01µM*,1.4%,-8.2%
O=C(CN1C(=O)S/C(=C\c2cc(Cl)c(O)c(Cl)c2)C1=O)Nc1ccccc1,nt,12.6µM*,-2.8,-7.7%,?,?
O=C(N/N=C/c1ccc(N2CCOCC2)cc1)c1ccncc1,nt,-0.5%,0.1,nt,-1.4%,-6.9%
O=C1C(Cl)=C(NCCc2ccccc2)C(=O)c2ccccc21,nt,8.91µM*,-0.2,nt,12.6µM*,nt
N#CC1=C(N)N2C(=C(C#N)C1c1cccc(Br)c1)Nc1ccccc12 (centres undefined),6.7%,?,23.4,-2.9%,-6.3%,0.5%
Cc1ccc(/C=C/C(=O)N2CCN(S(=O)(=O)c3c(C)c(C)cc(C)c3C)CC2)o1,-2.5%,-16.4%,-0.8,3.16µM*,-24.7%,18.6%
N#C/C(=C\c1ccc(C(=O)O)cc1)c1nc2sc3c(c2c(=O)[nH]1)CCCC3,36.3%,?,300.6*,20.3%,?,?
Cc1c(C)n(Cc2ccccc2)c2ccc(C(=O)NCc3ccccc3F)cc12,nt,-11.4%,nt,nt,?,-18.1%
Cn1c(=O)[nH]c(=O)c2c1nc(Br)n2CCCc1ccccc1,11.6%,nt,nt,2.1%,nt,1.8%
O=C(CCOc1ccccc1)N1CCN(S(=O)(=O)c2cccs2)CC1,5.5%,-6.5%,0.3,12.6µM*,1.8%,-13.8%

# Bioassay records as filed in PubChem BioAssay.
